Assay results taken from PubChem BioAssay AID720514 (Broad Institute, 2013).
The whole screen tested about 2,100 compounds, of which about 300 (14%) were called active. About 2% were inconclusive and are not listed.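 The calls were made as follows: active = every replicate test run called active, with the signal falling and half-maximal concentration within twice the top valid dose; inconclusive = the replicate test runs disagree in their calls; inactive = every test run inactive, including effects in the opposite direction.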 Not all results are given here. Potency and affinity values are given separately.

Experiment: inhibitors of PGC1a acetylation in cells, dose response, cell-based, cherry-picked samples (AID 720514);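 also: actives lower the acetylation signal so they count as inhibitors of PGC1a acetylation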
Settings: U2OS PGC1a acetylation, AlphaLISA, overnight; series mostly up to 19.5 µM

outcome, inactive:
COc1ccccc1-c1ccc2c(c1)O[C@@H](CN(C)Cc1ccc3c(c1)OCO3)[C@@H](C)CN([C@@H](C)CO)S2(=O)=O
COC(=O)c1ccc(NC(=O)C23CC4CC(C2)CC(n2cnc(Cl)n2)(C4)C3)cc1
CCOc1ccc(S(=O)(=O)N2c3ccccc3CC2C)cc1 (stereo not given)
CCOc1ccc(N2C(=O)CC(Cc3ccc(Br)cc3)C2=O)cc1 (stereo not given)
CCCCN=C1NC(=O)C(CC(=O)Nc2ccc(Cl)cc2)S1 (stereo not given)
O=C(Cc1ccccc1)N1CCN(C(=O)c2cccs2)CC1
CCN1CCN(c2ncc(C(=O)Nc3cc(Cl)ccc3OC)c3ccccc23)CC1
CCN1CCN(c2cc(C)c3cc(NC(=O)c4ccc(Br)o4)ccc3n2)CC1
C[C@H]1CN([C@@H](C)CO)C(=O)c2cccc(NS(=O)(=O)c3ccc(F)cc3)c2O[C@H]1CN(C)Cc1ccc(C(F)(F)F)cc1
COc1ccc(S(=O)(=O)N(C)C[C@@H]2Oc3cc(C#CC4CC4)ccc3S(=O)(=O)N([C@@H](C)CO)C[C@@H]2C)cc1
COc1ccc(S(=O)(=O)N(C)C[C@@H]2Oc3cc(C#CC4CC4)ccc3S(=O)(=O)N([C@H](C)CO)C[C@@H]2C)cc1
CCCCC(=O)Nc1ccc(NC(=O)c2cccs2)cn1
OCCNc1nc(N2CCCCC2)nc2ccccc12
Cc1ccc(-c2nnc(Nc3ccc4c(c3)OCO4)c3ccccc23)cc1S(=O)(=O)NCCO
O=[N+]([O-])c1cc(-c2nnc(Nc3ccc(O)cc3)c3ccccc23)ccc1N1CCOCC1
Cc1ccc2c(CN(Cc3ccccc3)Cc3ccccc3)cc(=O)oc2c1
COCCNC(=O)c1ccc(C)cc1C
COc1ccc(S(=O)(=O)N2CC[C@@H]3[C@H](CO)Nc4ccc(-c5ccccc5F)cc4[C@@H]32)cc1
Cc1ccc(S(=O)(=O)N(Cc2ccc(F)cc2)Cc2ccco2)cc1
CCOc1ccc(Nc2oc(-c3ccc(Cl)cc3)nc2C#N)cc1
CO[C@@H]1CN(C)C(=O)c2cc(NC(=O)c3ccc4c(c3)OCO4)ccc2OC[C@@H](C)N(CC2CC2)C[C@H]1C
COCC(=O)Nc1ccc2c(c1)OC[C@@H](C)N(CCc1ccccc1)C[C@H](C)[C@H](OC)CN(C)C2=O
COc1ccc(S(=O)(=O)N(C)C[C@@H]2Oc3ccc(NC(=O)CCN4CCOCC4)cc3C(=O)N([C@H](C)CO)C[C@H]2C)cc1
COC(=O)c1c(NC(=O)COC(=O)[C@@H](NS(=O)(=O)c2ccccc2)C(C)C)sc2c1CCC2
Cc1cc(Nc2ccccc2)cc(=O)n1C
CCN(CC)CCOc1ccc(/C(=C(\Cl)c2ccccc2)c2ccccc2)cc1
COc1ccc(CN(CCC(C)C)S(=O)(=O)c2ccccc2Br)cc1
Nc1nnc(SCC(=O)NC2CCCCC2)n1-c1ccccc1
O=C(NC1CCCCC1)c1cccnc1C(=O)O
Cc1ccccc1Cn1cc(NC(=O)c2cc(-c3cccs3)on2)cn1
Cc1cc2cc3c(cc2nc1SCC(=O)OC(C)C)OCCO3
Cc1cccc(-c2ccc3[nH]c4c(c3c2)CCN2C[C@@H]([C@H](C)O)[C@@H](N(C)C(=O)NC3CCCCC3)C[C@@H]42)c1
O=C(Nc1ccc(-c2noc(CCc3ccccc3)n2)cc1)c1cccnc1
COC(=O)c1ccc2[nH]c3cccc(/C(=C/c4ccccc4)c4ccccc4)c3c2c1
O=C(Nc1cnc2ccccc2c1)c1cccnc1
COc1ccc(Br)cc1CNc1ccccc1
Cc1cc(C)n2c(SCC(=O)NCc3ccco3)nnc2n1
CCn1c(SCC(=O)Nc2ccc(NC(=O)c3ccco3)cc2)nnc1-c1cccs1
NC(=O)Cc1ccc2c(c1)[nH]c1ccccc12
Cc1ccc(S(=O)(=O)N2C[C@@H]3N[C@H](C2)[C@@H]3c2ccc(-c3cccc(C)c3)cc2)cc1
COc1ccccc1-c1ccc(C2[C@@H]3CN(S(=O)(=O)c4ccc(C)cc4)C[C@H]2N3)cc1 (stereo not given in full)
O=S(=O)(c1ccc(Cl)cc1)N1[C@@H]2CNC[C@H]1C2c1ccc(-c2cccc(F)c2)cc1 (stereo not given in full)
Cc1ccccc1-c1ccc(C2[C@@H]3CN(S(=O)(=O)c4ccccc4C)C[C@H]2N3)cc1 (stereo not given in full)
Fc1ccc(CN(Cc2ccccc2)C(c2cccs2)c2nnnn2C2CCCCC2)cc1 (stereo not given)
O=C(NCc1ccc(Cl)cc1)C1CCC(CNc2c(N3CCCC3)c(=O)c2=O)CC1 (stereo not given)
Cc1cccc(Oc2nccc(C(F)(F)F)c2C(=O)Nc2ccc(F)cc2F)c1
c1coc(CN(Cc2cccs2)Cc2nnnn2C2CCCCC2)c1
C[C@@H](c1ccccc1)N1Cc2ccccc2Oc2cc(Br)ccc2S1(=O)=O
C=C[C@H]1C(C(=O)OCC)=CC[C@@H](c2ccccc2)N1S(=O)(=O)c1ccc(C)cc1
CCOC(=O)C1=CC[C@@H](c2ccc(F)cc2)N(S(=O)(=O)c2ccc(C)cc2)[C@H]1c1ccccc1
O=C(Nc1cccnc1)c1ccc(Oc2ccccc2)cc1
Nc1ccc(N2CCCCC2)cc1N1CCCCC1
O=C(Nc1cccnc1)c1ccc(Br)s1
Cc1ccc2[nH]c(=O)c(CN(Cc3ccc4c(c3)OCO4)Cc3nnnn3C3CCCC3)cc2c1
O=C(c1ccc(F)cc1)N1CC(=O)N2[C@H](CO)[C@@H](c3ccc(C#CCC4CCCC4)cc3)[C@@H]2C1
O=C(Nc1ccc(F)cc1)N1CC(=O)N2[C@@H](CO)[C@H](c3ccc(Br)cc3)[C@@H]2C1
CC(C)CC#Cc1ccc([C@@H]2[C@H](CO)N3CCCCN(S(=O)(=O)Cc4ccccc4)C[C@@H]23)cc1
Cc1cccc(OC2(c3ccccc3)OC(=O)c3ccccc32)c1C (stereo not given)
O=C(COc1cccnc1[N+](=O)[O-])NCCc1ccc(Cl)cc1
COc1cccc(-c2ccc(C3[C@@H]4CN(S(=O)(=O)c5cccc(OC)c5)C[C@H]3N4)cc2)c1 (stereo not given in full)
